Measured values: PubChem BioAssay AID651785 (The Scripps Research Institute Molecular Screening Center, 2012)
Hit rate of the full screen: of about 2,400 compounds, about 950 (40%) were called active. Rule as the data show it: active = inhibition above about 49%; inactive = the rest. Only a sample is shown.

target: Trace amine-associated receptor 1 (Homo sapiens) (UniProt Q96RJ0); experiment: human TAAR1 antagonists, retest of hits, confirmation, cell-based, fluorescence (AID 651785); conditions: TAAR1-expressing cells, fluorescence antagonist read-out; at 3 µM; hits give high values;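 also: CHO-Ga16 host cells challenged with agonist PEA near its EC80; 0% = agonist at EC80 plus vehicle and 100% = vehicle with no agonist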
Sequence (Q96RJ0 whole entry, looked up, the tested form may be a part): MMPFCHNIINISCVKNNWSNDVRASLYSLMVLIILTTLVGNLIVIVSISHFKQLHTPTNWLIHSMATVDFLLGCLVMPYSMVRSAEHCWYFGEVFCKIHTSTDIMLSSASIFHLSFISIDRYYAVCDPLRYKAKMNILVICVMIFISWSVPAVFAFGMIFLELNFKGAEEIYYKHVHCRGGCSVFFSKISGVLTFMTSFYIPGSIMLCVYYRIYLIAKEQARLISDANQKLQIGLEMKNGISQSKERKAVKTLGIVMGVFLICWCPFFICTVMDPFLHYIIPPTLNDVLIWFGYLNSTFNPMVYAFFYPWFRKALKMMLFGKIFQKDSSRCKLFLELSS

inhibition, active:
C=CCC[C@@H](Cc1ccc(F)cc1)C(=O)O[C@H](CNC(=O)[C@H](CC=C)CC(=O)N(CCO)Cc1ccccc1)c1ccccc1 57.8%
O=C(Nc1ccccc1-c1nnn(CC(=O)N2CCN(c3ccccc3)CC2)n1)c1cccs1 52.1%
COc1cc(/C=C2/C(=O)ON=C2C)ccc1OCc1ccccc1F 61.3%
CN(c1ccccc1)S(=O)(=O)c1cc(C(=O)Nc2nc3ccccc3[nH]2)ccc1Cl 50.8%
COc1cc(SC#N)ccc1N=Cc1c(C)[nH]n(-c2ccc(C)cc2)c1=O 67.6%
O=C(N/N=C/c1ccc(OC(=O)c2ccccc2Cl)cc1)c1ccc(O)cc1 57%
Oc1ccc(/C=N/Nc2nc(-c3ccccc3F)nc3ccccc23)c(O)c1 55.8%
O=C1c2ccccc2C(=O)N1CCC#Cc1ccc2cc(C3(O)CCCCC3)oc(=O)c2c1 69.5%
COc1ccc(S(=O)(=O)N2CCCC(C(=O)Nc3ccc(NC(=O)c4ccccn4)cc3)C2)cc1 (stereo unspecified) 56.2%
COc1ccc(CCNC2=C(Cl)C(=O)N(Cc3ccccc3)C2=O)cc1OC 50.8%
Cc1nn(-c2ccccc2)c(C)c1NC(=O)COC(=O)c1cc(Cl)ccc1O 56.2%
Cc1ccccc1NC(=O)Cc1nc(COC(=O)C(C)(C)Oc2ccc(Cl)cc2)cs1 58.9%

inhibition, inactive:
CCC(=O)Oc1cccc(C(=O)Nc2ccc(-c3nnc(-c4ccco4)o3)cc2)c1 46.1%
CSc1nc(-c2ccccc2)nc(C(Cl)Cl)n1 36.6%
COc1ccc(C(=O)Nc2cccc(NC(=O)c3ccc(OC)cc3OC)n2)c(OC)c1 45.9%
Cc1onc(-c2c(F)cccc2Cl)c1C(=O)Nc1cccc(S(=O)(=O)N2CCCCC2)c1 46%
CCOc1ccc(NC(=O)N2CC=C(n3c(=O)[nH]c4ccccc43)CC2)cc1 39.5%
O=C(CN1CCCSc2ccccc21)N1CCN(S(=O)(=O)c2cccc(F)c2)CC1 34.9%
CCOC(=O)C1C(c2ccc(OC)c(OC)c2)c2c([nH][nH]c2=O)CC1(C)O (stereo unspecified) 38.7%
COc1ccc(S(=O)(=O)N(CC(=O)NCc2ccco2)c2ccc(F)cc2)cc1 39.1%
CC(=O)n1cc([C@H]2C=C(C(=O)N3CCOCC3)O[C@@H](OCc3ccc(CO)cc3)C2)c2ccccc21 40.4%
C[C@H](O)[C@@H]1C(=O)N2CCc3c([nH]c4c(-c5ccc6c(c5)OCO6)cccc34)[C@@H]2C[C@@H]1N(C)C(=O)c1ccco1 37.4%
COC(=O)Cc1nnn2c1[C@H](C)[C@H](c1ccccc1[N+](=O)[O-])OCC2 30.1%
Fc1ccc(/C=N/Nc2nc(-c3cccnc3)nc3ccccc23)cc1 41.7%
Cc1ccc(NC(=O)c2ccc(CSc3ncnc4nc[nH]c34)cc2)c(C)c1 25.9%
CCOc1cc(/C=N/NC(=O)c2cc(-c3ccccc3)nc3ccccc23)ccc1O 44.9%
COc1ccc(-c2nn(-c3ccccc3)cc2C(=O)Nc2nccs2)cc1OC 46.5%
O=C(NCc1ccc2c(c1)OCO2)c1c(-c2ccsc2)sc2ccccc12 26.4%
COc1cc2ccccc2cc1C(=O)Nc1ccc(NC(=O)c2cccs2)cc1 45.9%
OC(c1ccccc1)(c1ccccc1)C1CCN(CCCOc2ccc(-c3ccsc3)cc2)CC1 43.2%
C=CCn1c(SCc2cccc(F)c2)nc2cc(C(=O)N3CCC(C(N)=O)CC3)ccc2c1=O 43.9%
